The full list was thinned out, with hits kept by preference.
PostGolgi ctrl: growth of the yeast control strain, post-Golgi counter-screen; AID 738; inhibition, % at 10 µM; actives 5% (n = 98,000); efflux-deficient yeast background strain, growth absorbance A615, 16 h
S1P2 ag: agonists of human S1P2 receptor. O95136. S1P2-expressing cell line, agonist reporter read-out. activation, % at 4.5 µM. actives 0.46% (n = 97,000). AID 729; in the data active = activation above about 16%;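 note: 0% = vehicle low control and 100% = maximal reference agonist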
PostGolgi yeast: growth inhibition of a yeast mutant, post-Golgi transport screen | post-Golgi transport phenotypic cell assay | inhibition, % at 10 µM | actives 0.9% (n = 98,000) | AID 739;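 note: yeast cells grown in 1536-well plates; yeast grown about 18 h at 30C before absorbance read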
GALR2 agonist: GALR2 (human) receptor agonism | O43603 | GALR2-expressing cells, agonist activation read-out | activation, % (test concentration not listed) | actives 0.48% (n = 140,000); in the data active = activation above about 5%, passing the limit was not always enough;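 note: 0% = vehicle buffer wells and 100% = reference agonist at full effect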
Target sequence (O43603 whole entry, looked up): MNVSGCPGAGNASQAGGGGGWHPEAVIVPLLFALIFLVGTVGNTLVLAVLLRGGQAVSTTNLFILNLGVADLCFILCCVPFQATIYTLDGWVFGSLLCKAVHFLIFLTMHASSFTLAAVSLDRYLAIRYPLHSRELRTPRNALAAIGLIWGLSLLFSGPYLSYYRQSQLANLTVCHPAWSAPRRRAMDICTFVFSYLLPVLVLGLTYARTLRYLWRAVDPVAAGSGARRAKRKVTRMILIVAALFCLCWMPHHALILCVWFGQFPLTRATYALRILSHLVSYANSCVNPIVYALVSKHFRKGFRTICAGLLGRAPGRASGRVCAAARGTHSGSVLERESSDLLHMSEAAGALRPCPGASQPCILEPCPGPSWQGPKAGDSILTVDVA
S1P2 antag: S1P2 (human) receptor antagonism | O95136 | cell-based S1P2 antagonist assay, inhibition at 5 uM | inhibition, % at 5 µM | actives 0.21% (n = 97,000) | AID 736; in the data active = inhibition above about 45%;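 note: CRE beta-lactamase reporter cells expressing human S1P2 stimulated with S1P; 0% = agonist at EC80 alone and 100% = agonist plus reference antagonist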
GALR2 blocker: antagonists of human galanin receptor 2 (GALR2); GALR2-expressing cells, antagonist mode; inhibition, % at 4 µM; actives 0.39% (n = 140,000); AID 828; in the data active = inhibition above about 27%;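 note: cells stimulated with galanin 1-16 at roughly its EC80; 0% = agonist challenge control and 100% = basal control without agonist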
* = called active by the depositor; / = no result given. Cut-off read from the data, not from the text of the source, unless noted: active = inhibition above about 30%; inactive = the rest.

SMILES	PostGolgi ctrl	S1P2 ag	PostGolgi yeast	GALR2 agonist	S1P2 antag	GALR2 blocker
CCCCN1CNC(=S)N(Cc2ccccc2)C1	/	/	/	-0.3	/	-6.6
Cc1ccc(NC(=O)c2ccccc2OCC(=O)c2ccccc2)cc1	7.6	-4.7	2.1	2.1	-29.1	-9.9
O=C(c1cc2c(s1)CCCC2)N1CCN(Cc2ccc3c(c2)OCO3)CC1	27.3	-6.1	36.3*	-0.9	16.3	-11.4
CC1CN(S(=O)(=O)c2ccc(C(=O)Nc3ccc(S(=O)(=O)Nc4ncccn4)cc3)cc2)CC(C)O1 (configuration not stated)	/	/	/	-0.9	/	9.0
COc1ccc(NC(=S)NN(C)C(=S)Nc2ccc(OC)cc2)cc1	/	/	/	0.4	/	0.1
Cc1oc(-c2ccccc2)cc1C(=O)Nc1ccc2ccccc2c1	0.0	-6.6	-0.3	-0.7	-4.1	10.3
COC(=O)c1ccc(NC(CC(C)C)C(=O)OC)c([N+](=O)[O-])c1 (configuration not stated)	/	/	/	-2.7	/	3.1
CCOCCn1c(SCCc2ccccc2)nc2c1c(=O)[nH]c(=O)n2C	15.5	/	-1.3	-0.8	/	6.9
CC(/C=N/n1c(C2CCCCC2)n[nH]c1=S)=C\c1ccccc1	44.2*	-2.1	4.2	-2.6	-17.6	13.1
Cc1ccc(S(=O)(=O)Nc2cccc3ncccc23)s1	36.1*	-9.9	-1.7	0.3	30.5	8.8
Fc1cccc(-c2cc3nc4c(c(N5CCC6(CC5)OCCO6)n3n2)CCCC4)c1	81.1*	/	9.5	-0.2	/	16.5
Cc1nn(Cc2c(F)c(F)c(F)c(F)c2F)c(C)c1NC(=O)c1ccc(COc2ccccc2Cl)o1	80.1*	-6.4	-3.8	-1.6	10.4	9.6
O=C(O)c1ccc(NC(=O)c2cccc(N3C(=O)C4C5CCC(C5)C4C3=O)c2)cc1 (configuration not stated)	/	/	/	-0.7	/	-7.7
O=C1NN=C(c2ccc(Cl)cc2)CC1c1cccc(Cl)c1 (configuration not stated)	45.5*	1.0	12.5	-1.5	-13.5	2.7
CS(=O)(=O)N(CC(=O)NC1CC2CCC1C2)c1cccc(C(F)(F)F)c1 (configuration not stated)	30.6*	-7.4	-5.0	1.5	-6.7	-0.6
CC(C)NC(=O)C1(c2ccccc2)CC1(Cl)Cl (configuration not stated)	/	/	/	-1.4	/	8.5
COCCCNC(=O)c1c(N)n(/N=C/c2ccccn2)c2nc3ccccc3nc12	19.3	1.4	7.7	0.3	5.5	-0.8
Cc1nc(-c2cccc(NS(C)(=O)=O)c2)cs1	9.8	2.5	-2.8	-0.5	2.9	-5.8
Cc1ccccc1-c1nc2ccccc2c(=O)n1/N=C/c1ccccc1[N+](=O)[O-]	46.6*	-7.3	-0.5	-1.5	-5.3	11.2
Cc1sc(NC(=O)C2CCCCC2C(=O)O)c(C(N)=O)c1-c1ccccc1 (configuration not stated)	-1.1	-3.0	1.6	-4.5	-15.3	0.6
CC(c1ccc(F)cc1)n1c(-c2ccc3ccccc3n2)n[nH]c1=S (configuration not stated)	36.4*	-5.2	-0.2	-2.3	8.4	-2.8
CN1CCN(C(=S)Nc2cc([N+](=O)[O-])ccc2Cl)CC1	/	/	/	-2.2	/	-0.9
COc1ccc(/C(N)=N/OC(=O)c2cc(-c3ccccc3)nc3ccccc23)cc1	5.9	-6.9	4.8	-1.1	13.4	13.7
O=C(CCNS(=O)(=O)c1cccc2nonc12)NC1CCCc2ccccc21 (configuration not stated)	31.8*	/	-8.0	-1.7	/	16.7
COc1ccc(OC2C(=O)N(Cc3ccc(F)cc3)C2c2ccc(OC)c(OC)c2)cc1 (configuration not stated)	40.0*	-4.5	-2.4	-2.9	-11.6	-6.4
SMILES	PostGolgi ctrl	S1P2 ag	PostGolgi yeast	GALR2 agonist	S1P2 antag	GALR2 blocker
COc1ccc(CNc2oc(Cc3cccc4ccccc34)nc2C#N)cc1	34.9*	-7.4	-5.8	-0.5	5.0	-1.3
O=C1CCCCC(=O)N(c2ccccc2)c2ccccc21	31.5*	-3.9	7.4	-2.2	8.4	-6.2
CCOc1ccc(NCc2nnc(SCC(=O)Nc3nc(-c4ccccc4)cs3)n2-c2ccccc2)cc1	/	/	/	1.1	/	-4.9
CN1CCc2c(n(CC(O)CN3C(=O)c4ccccc4S3(=O)=O)c3ccccc23)C1=O (configuration not stated)	17.3	/	0.7	-1.1	/	2.3
CCOc1ccccc1NC(=O)CCCN1C(=S)NC(C)(C)CC1C (configuration not stated)	/	/	/	-0.7	/	2.0
O=C(COc1ccc(Cl)cc1)Nc1ccc(C(=O)NCc2cccnc2)cc1	7.7	-5.0	7.2	-2.1	4.2	-5.9
CC(C)P(=O)(c1cccc(C(=O)O)c1)C(C)C	/	/	/	-1.9	/	4.0
O=C(COc1c(Br)cc(Br)c2cccnc12)N1CCc2ccccc2C1	67.5*	-5.2	-7.2	-2.2	6.7	-15.8
O=C(CCNS(=O)(=O)c1cccc2nsnc12)NC1CCCc2ccccc21 (configuration not stated)	7.5	/	14.5	-1.4	/	7.1
CC1CCC(C(C)C)C(OCC(O)CN2CCN(Cc3ccccc3)CC2)C1 (configuration not stated)	30.1*	-5.0	103.5*	-2.9	9.8	-4.9
COc1ccc(CNc2oc(COc3ccccc3)nc2C#N)cc1	14.0	-9.0	-4.1	-2.0	10.5	9.1
Cc1ccc2c(c1)N(CC(=O)NC1CCCc3ccccc31)C(=O)CO2 (configuration not stated)	34.3*	-1.1	-2.3	-0.8	11.0	-5.3
CCOC(=O)C1=C(c2ccccc2)O/C(=C(\C(=O)OC)C(F)(F)F)S1	12.4	-4.6	-9.8	-1.8	-4.2	1.8
COc1ccc(OC)c(C(=O)CSc2nccc(-c3ccc(Br)cc3)n2)c1	7.0	-2.5	18.9	0.4	0.6	-14.2
Cc1cc(C)nc(N=Nc2c(O)n(Cc3ccc(Cl)cc3)c3ccccc23)n1	/	/	/	-1.1	/	14.7
COc1cc(Cl)c(C)cc1NC(=O)CSc1nnc(-c2ccccn2)n1Cc1ccco1	40.1*	-1.4	4.1	-1.0	-5.9	5.2
COc1cc(C=O)c(Br)cc1OCc1ccc(C)cc1	48.1*	-7.4	0.7	-2.3	-0.5	-11.4
COc1cccc(NC(=O)CCc2nc(-c3ccccc3F)no2)c1	-0.5	-3.1	-12.9	-0.1	-13.7	-5.7
OC(CN1CCN(c2ccccn2)CC1)Cn1c2ccc(Cl)cc2c2cc(Cl)ccc21 (configuration not stated)	96.8*	-0.7	96.6*	-0.7	-29.8	-15.1
COc1ccc(CC(=O)NC2CCN(CC(=O)Nc3ccc4c(c3)OCCO4)CC2)cc1OC	37.1*	-4.0	-8.5	-1.0	7.7	5.5
O=C(Nc1ccc(N2CCOCC2)cc1N1CCOCC1)c1ccco1	44.0*	1.1	-7.3	-2.1	-28.0	-7.0
CC(C)(C)C1CCC(OCC(O)CN2CCN(c3ccccc3)CC2)CC1 (configuration not stated)	96.2*	-9.4	104.3*	-1.8	-8.9	-7.1
O=C(Nc1cccc(-c2cn3cccnc3n2)c1)c1ccc(Br)o1	33.4*	-2.8	-16.0	-0.3	-4.4	8.3
Fc1ccccc1-c1nc(NCCCN2CCOCC2)c2ccccc2n1	/	/	/	-1.8	/	-9.7
COc1ccc(C(=O)CSc2nnc(-c3ccccn3)n2Cc2ccco2)cc1	35.4*	-6.5	2.1	-0.7	-13.8	-2.4
CC(C)CCn1c(N2CCN(c3cccc(Cl)c3)CC2)nc2c1c(=O)[nH]c(=O)n2C	35.3*	/	2.8	-0.5	/	13.6
N#C/C(C(=O)NCc1ccccc1)=C1/SC(Cc2ccc(Cl)cc2)C(=O)N1c1ccccc1 (configuration not stated)	/	/	/	-1.3	/	6.0
N=c1c2c(-c3ccccc3)c(-c3ccccc3)n(Cc3ccco3)c2ncn1Cc1ccccc1	33.7*	-11.9	75.3*	0.2	10.1	-3.5
